Results: PubChem BioAssay (NCI)
About 79,000 compounds went through this panel and 15% of them were active in at least one assay; those are over-represented in the sample as a whole. Calls of active or inactive are those of the source. No stated cut-off is given here; in the data, active means growth inhibition above about 70%; inactive means the rest.

What was measured:
[1] = NCI Yeast Anticancer Drug Screen. Data for the rad50 strain (AID 155);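 further: 0% = growth of vehicle-only cultures of the same strain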; details: S. cerevisiae rad50 strain growth inhibition; at 50.0 µM; stronger effect = higher value
In short: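 Yeast carrying a defined DNA repair defect were exposed to test compounds, and growth was compared with vehicle-treated controls to give percent inhibition.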

[2] = NCI Yeast Anticancer Drug Screen. Data for the mec2-1 strain (AID 157); details: S. cerevisiae mec2-1 strain, at 50.0 µM, stronger effect = higher value
In short: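 Mutant yeast (mec2-1) grown with compound; growth inhibition relative to vehicle control reported.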

[3] = NCI Yeast Anticancer Drug Screen. Data for the sgs1 mgt1 strain (AID 161);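 further: 0% = growth of cultures given vehicle only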; details: S. cerevisiae sgs1 mgt1 strain, at 50.0 µM, stronger effect = higher value
In short: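 Growth of a repair-deficient yeast mutant was monitored after compound treatment and expressed as inhibition relative to vehicle-treated cultures.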

[4] = NCI Yeast Anticancer Drug Screen. Data for the cln2 rad14 strain (AID 165);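 further: 0% = growth equal to vehicle treated cultures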; details: S. cerevisiae cln2 rad14 strain, at 50.0 µM, stronger effect = higher value
In short: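 Readout is yeast growth inhibition versus vehicle-treated controls, using a strain with cln2 and rad14 alterations exposed to compound.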

[5] = NCI Yeast Anticancer Drug Screen. Data for the bub3 strain (AID 167); details: S. cerevisiae bub3 mutant strain, at 50.0 µM, stronger effect = higher value
In short: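 Compounds were applied to a genetically altered yeast strain carrying a cell-cycle control defect. Growth inhibition was scored against vehicle-treated controls.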

[6] = NCI Yeast Anticancer Drug Screen. Data for the mlh1 rad18 strain (AID 175); details: S. cerevisiae mlh1 rad18 strain growth inhibition; at 50.0 µM; stronger effect = higher value
In short: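 Genetically defined yeast (DNA repair-deficient) exposed to compounds; growth inhibition determined relative to vehicle.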

Measured: growth inhibition

O=C(O)/C(Cc1ccc([N+](=O)[O-])cc1)=N\O
inactive: [1] -4.2% | [2] 6.85% | [3] -25.4% | [4] -16.6% | [5] 17.4% | [6] -2.8%

O=c1cc(CCl)nc2c3ncn(C4OC(CO)C(O)C4O)c3ncn12 (stereo not drawn)
inactive: [1] -11.8% | [2] -16.5% | [3] -0.25% | [4] -5.95% | [5] -8.15% | [6] -0.55%

CCCc1c(O)cccc1O
inactive: [1] 13.8% | [2] 6.55% | [3] 16.9% | [4] 0.9% | [5] -5.55% | [6] 11%

COC(=O)C1CCCC(=O)C1C(=O)OC (stereo not drawn)
inactive: [1] 1.35% | [2] 0.3% | [3] -3.45% | [4] -36.2% | [5] -23% | [6] 2.05%

O=C(O)CS/C(=N\S(=O)(=O)c1ccccc1)Nc1cccc(Cl)c1
inactive: [1] -2.85% | [2] -24.9% | [3] 19.1% | [4] 12% | [5] 5.45% | [6] -7.85%

COc1ccc(Cc2cc3c(cc2OCC(=O)Nc2ccccn2)OCO3)cc1
inactive: [1] 22.2% | [2] -1.95% | [3] 6.25% | [4] 19.3% | [5] -3% | [6] 8.1%

CCN(Cc1cc(Cl)cc(C)c1O)Cc1c(O)ccc2ccccc12
active: [1] 99.5% | [2] 99.2% | [3] 99.3% | [4] 99.3% | [5] 98.6% | [6] 99.7%

Cc1cccc(C(=O)C(O)c2cccc(C)n2)n1 (stereo not drawn)
inactive: [1] 7.75% | [2] -18.4% | [3] -1.55% | [4] 8.2% | [5] -20.3% | [6] 4.4%

CC1CP(=O)(Cc2ccccc2)C(C)(c2ccccc2)C1=O (stereo not drawn)
inactive: [1] -18.4% | [2] -0.95% | [3] 31.4% | [4] -4.2% | [5] 40.2% | [6] -6.5%

Cc1ccc(S(=O)(=O)Nc2ccc(O)cc2)cc1
inactive: [1] -11.2% | [2] -15.2% | [3] -15.2% | [4] -27% | [5] -7.6% | [6] -5.4%

O=C1CSC(c2cccc(O)c2)N1c1nncs1 (stereo not drawn)
inactive: [1] 6.75% | [2] 12.9% | [3] 21.9% | [4] 12.7% | [5] 14.2% | [6] 15.2%

O=[N+]([O-])c1c(O)c(O)c2ccccc2c1Nc1ccccc1
inactive: [1] -29.9% | [2] -5.8% | [3] -0.3% | [4] -62.4% | [5] 11.7% | [6] -1.65%

Nc1ncnc2c1ncn2C1CC(O)C(COP(=O)(O)O)O1 (stereo not drawn)
inactive: [1] 0.15% | [2] -4.65% | [3] 0.85% | [4] -23.4% | [5] 0.45% | [6] 4.7%

c1ccc(N=C(Nc2ccccc2)N2CCCC2)cc1
inactive: [1] -33.2% | [2] -13.6% | [3] -28.1% | [4] 5.7% | [5] -19.8% | [6] -19.4%

O=C1NCC2(CCN(Cc3ccccc3)CC2)N1c1ccccc1
inactive: [1] 7.6% | [2] 3.05% | [3] 2.4% | [4] 4.85% | [5] -13.1% | [6] 13.7%

CCC(=O)OCCOC(=O)CC
inactive: [1] 26.8% | [2] 16.7% | [3] 6.9% | [4] 18.6% | [5] 23.6% | [6] 9.25%

CCCCC(O)CNc1ccccc1 (stereo not drawn)
inactive: [1] -7.4% | [2] 14.7% | [3] 5.7% | [4] -5.75% | [5] 9.65% | [6] 3.75%

CCCCN(CCCC)c1c([N+](=O)[O-])c(=O)nc2ccccn12
inactive: [1] 21.1% | [2] -3.35% | [3] 5.7% | [4] 11.7% | [5] 11.2% | [6] 37.9%

O=C1NC(N2CCCCC2)=N/C1=C\c1ccc(Cl)cc1
inactive: [1] -7.5% | [2] -7% | [3] 2.4% | [4] 7.55% | [5] -12.3% | [6] -38.5%

CCOC(=O)/C(OC(C)=O)=C1/C=C(C(=O)c2ccccc2)CCC1
inactive: [1] 7.8% | [2] 25.2% | [3] 11.9% | [4] -4.1% | [5] 27.1% | [6] 7.4%

N#CNC1=C(C#N)C(c2ccccc2)CC(=O)N1 (stereo not drawn)
inactive: [1] 4.35% | [2] 25.5% | [3] 24.9% | [4] 0% | [5] -0.4% | [6] 10.2%

NC(=O)CCCCCCCC(=O)O
inactive: [1] -0.9% | [2] -5.7% | [3] -13.4% | [4] 1.45% | [5] -10.6% | [6] -22.9%

CC1(COc2ccccc2)NC(=O)c2ccccc2O1 (stereo not drawn)
inactive: [1] -5.85% | [2] -13.4% | [3] 10.6% | [4] -46.2% | [5] 0.85% | [6] -6.25%

Cc1[nH]c(=O)nc(N/N=C/c2ccc(O)cc2)c1C(=O)Nc1ccc(Cl)cc1
inactive: [1] -17.6% | [2] -16% | [3] -20.6% | [4] -3.15% | [5] -12.6% | [6] -25.9%

CC[C@]12CCCN3CCc4c(n(c5ccccc45)C(=O)C1)[C@@H]32
inactive: [1] -25.9% | [2] -23.2% | [3] -49.1% | [4] 29.4% | [5] -25.6% | [6] 31.1%

CC1(C=O)C(=O)CCC2(C)C3CC(=O)OC3CCC12 (stereo not drawn)
inactive: [1] -35% | [2] -10.1% | [3] -10.8% | [4] -20.3% | [5] -17.7% | [6] -27.1%

O=C(O)C1=C(C(=O)O)C2CCCC3C4CCCCC4N(N1)C23 (stereo not drawn)
inactive: [1] 20.1% | [2] -13.9% | [3] -20.4% | [4] 3.9% | [5] 1.15% | [6] 22.9%

CC(=O)N(C(C)=O)c1cc2c3ccccc3ccc2c2ccccc12
inactive: [1] 22.4% | [2] -6.3% | [3] 31.1% | [4] 15.1% | [5] 32.8% | [6] 29.4%

CC(C)CC1NC(=O)OC1=O (stereo not drawn)
inactive: [1] 6.7% | [2] 0.9% | [3] -9.7% | [4] -17.6% | [5] 1.25% | [6] 0.35%

O=C(c1ccccc1)c1cc(Cl)ccc1NCn1nnc2ccccc21
inactive: [1] -47.9% | [2] -22.1% | [3] -40.8% | [4] -21.8% | [5] -49.5% | [6] -30.1%

CCOC1NC(/N=C/c2ccc(OC)cc2)=C(C#N)C1C#N (stereo not drawn)
inactive: [1] -29.2% | [2] -6.7% | [3] -49.5% | [4] 12.4% | [5] -28.1% | [6] -35%

CC(C)OP(=O)(OC(C)C)C([CH2][Sn]([CH3])([CH3])[Cl])P(=O)(OC(C)C)OC(C)C
inactive: [1] 5.75% | [2] -0.8% | [3] 0.45% | [4] 0.25% | [5] -2.1% | [6] -1.45%

CCOc1ccc(N=Nc2c(C)nc(N)nc2-c2ccccc2)cc1
inactive: [1] 20.1% | [2] -14.7% | [3] 4.1% | [4] -4.75% | [5] 35.4% | [6] 24.4%

COC1=C(C(C2=C(OC)CC(C)(C)CC2=O)c2ccc3c(c2)OCO3)C(=O)CC(C)(C)C1
inactive: [1] 31.6% | [2] 7.7% | [3] -9.05% | [4] 0.3% | [5] -0.65% | [6] 11.9%

[Zn+2].c1ccc(-c2c3nc(c(-c4ccccc4)c4[n-]c(c(-c5ccccc5)c5nc(c(-c6ccccc6)c6[n-]c2c2ccccc62)-c2ccccc2-5)c2ccccc42)-c2ccccc2-3)cc1
inactive: [1] -37.5% | [2] -36.4% | [3] -32.6% | [4] -6.55% | [5] -23.9% | [6] -36.8%

Cc1ccc(C2(C)NC(=S)N(NC(N)=S)C2=S)cc1 (stereo not drawn)
inactive: [1] 32.3% | [2] 19.8% | [3] 7.15% | [4] 3.25% | [5] 4.65% | [6] 21.8%

O=C1C=CC2C=CC1C=C2
inactive: [1] -1.55% | [2] 14.8% | [3] 23.2% | [4] 1.15% | [5] -7.7% | [6] 11.7%

CCN(CC)CC(=N)N(CC)c1ccccc1
inactive: [1] 26.5% | [2] 6.95% | [3] 4.7% | [4] 11.9% | [5] 23.8% | [6] 28.5%
